High-throughput results: PubChem, The Scripps Research Institute Molecular Screening Center
The list is not random: actives were taken first. Their share in the collection is about 1.1%.
MOR-DOR ag = agonists of human mu-delta opioid receptor heterodimerization | P35372+P41143 | cells, OPRM1-OPRD1 heterodimerization, luminescence | activation, % at 9.3 µM | 340,000 tested, 0.3% active;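 note: 0% = vehicle-treated cells and 100% = reference agonist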
HTR5A ag ctr = counter-screen for OPRM1-OPRD1 agonists: human HTR5A agonism; HTR5A agonist assay, luminescence, cell-based; 340,000 tested, 0.61% active; AID 504692; activation, % at 9.3 µM; in the data active = activation mostly above about 9.5%, no sharp cut-off; inactive = mostly below about 7.6%;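 note: 0% = cells with vehicle only and 100% = reference agonist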
Target sequence (P47898 whole entry, looked up): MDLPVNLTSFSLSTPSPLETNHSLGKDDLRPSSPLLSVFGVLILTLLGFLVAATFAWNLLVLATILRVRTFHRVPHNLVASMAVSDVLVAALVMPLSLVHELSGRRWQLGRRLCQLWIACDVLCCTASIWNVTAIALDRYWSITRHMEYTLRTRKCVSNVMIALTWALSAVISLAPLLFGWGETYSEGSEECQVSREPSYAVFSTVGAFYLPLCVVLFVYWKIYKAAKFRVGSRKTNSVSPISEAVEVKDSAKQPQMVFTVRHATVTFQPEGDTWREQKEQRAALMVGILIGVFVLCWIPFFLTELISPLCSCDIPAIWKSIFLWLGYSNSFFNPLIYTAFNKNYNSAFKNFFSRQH
HTR5A inv ctr = HTR5A inverse agonism, opioid heterodimer counter-screen; P47898; HTR5A cell line, luminescence; inhibition, % at 9.3 µM; 340,000 tested, 0.083% active; AID 504634; in the data active = inhibition mostly above about 23%, no sharp cut-off; inactive = mostly below about 18%;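 note: 0% = cells with DMSO and 100% = no-cell wells with DMSO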
MOR-DOR inv ag = inverse agonists of human mu-delta opioid receptor heterodimerization. P35372+P41143. cell-based MOR-DOR heterodimer luminescence, inverse agonism. inhibition, % at 9.3 µM. 340,000 tested, 0.21% active. AID 504357; in the data active = inhibition above about 22%, passing the limit was not always enough;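 note: 0% = cells with DMSO and 100% = wells without cells with DMSO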
MOR-DOR ag conf = confirmation of human OPRM1-OPRD1 heterodimerization agonists. AID 504904. 830 tested, 45% active. activation, % at 9.3 µM. shares compounds with MOR-DOR ag. cells, MOR-DOR heterodimerization, luminescence complementation;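 note: 0% = vehicle-treated cells and 100% = reference agonist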
HTR5A ag counter = HTR5A agonism, opioid heterodimer counter-screen; shares compounds with MOR-DOR ag; HTR5A agonist counterscreen, cell luminescence; activation, % at 9.3 µM; 830 tested, 8% active; in the data active = activation above about 17%;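 note: 0% = vehicle-treated cells and 100% = reference agonist response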
* = called active by the depositor; i = inactive; . = not tested or not shown; + = active, no number. Cut-off read from the data, not from the text of the source, unless noted: active = activation above about 18%; inactive = the rest.

SMILES	MOR-DOR ag	HTR5A ag ctr	HTR5A inv ctr	MOR-DOR inv ag	MOR-DOR ag conf	HTR5A ag counter
OC(c1cc(C(F)(F)F)nc2c(Cl)cc(Cl)cc12)C1CCCCN1 (stereo not drawn)	31.3*	11.6*	-41.6	-139.5	1.2	3.1
Cc1ccc2nc(-c3ccc(NC(=O)Cc4cccs4)cc3)[nH]c2c1	22.6*	-7.7	17.9	-135.3	17.9	5.6
COc1ccc2c(Cl)c(-c3nnc4n3CCCCC4)sc2c1	80.9*	4.2	-10.8	-455.3	14.7	4.7
CN(C)CCCN(C(=O)c1ccc(S(=O)(=O)N2CCCCCC2)cc1)c1nc2c(F)cc(F)cc2s1	55.5*	6.3	8.8	-299.4	110.6*	-0.5
CN(C)C(CNC(=O)C1CC(=O)N(Cc2ccccc2)C1)c1ccccc1 (stereo not drawn)	46.4*	-5.0	4.9	-250.1	59.1*	3.2
O=C(c1sc2ccccc2c1Cl)N(Cc1ccccc1)C1CCS(=O)(=O)C1 (stereo not drawn)	29.0*	-2.5	0.0	-146.0	26.8*	5.3
CC1Cc2ccccc2N1C(=O)Cn1c(=O)cc(O)c2ccccc21 (stereo not drawn)	-1.7	-2.3	5.5	8.3	.	.
COc1ccc(-n2c3c(cc(C(=O)NNc4ccccc4C)c2=O)C(=O)CC(C)(C)C3)cc1	99.4*	2.8	-7.3	-470.0	132.5*	-1.0
COc1ccc(/C=C2/SC(=S)N(CCCC(=O)N3CCN(C)CC3)C2=O)cc1	-0.4	-2.8	7.1	1.7	.	.
CCOc1cc(C(=O)CSc2nnc(CNc3ccc(Cl)cc3)o2)ccc1NC(=O)CC	65.2*	29.7*	-53.0	-370.4	77.2*	24.6*
COc1ccc(C)cc1N(CC(=O)Nc1cccnc1)S(=O)(=O)c1ccc(C)cc1	69.3*	3.7	8.0	-345.4	0.3	-0.8
CC(=O)Nc1ccc(NC(=O)CCN2C(=O)c3ccccc3C2=O)cc1	-1.3	-1.9	7.1	6.4	.	.
CC(NCc1ccccc1)C1COc2ccccc2O1 (stereo not drawn)	-2.6	4.6	-10.0	13.0	.	.
CN(C)CCCN(C(=O)c1ccc(S(=O)(=O)N2CCc3ccccc3C2)cc1)c1nc2c(F)cccc2s1	107.2*	-3.7	10.5	-351.1	-1.0	-2.4
Cc1ccc(C(=O)c2c(C)oc3c2C(=O)C(=O)c2ccccc2-3)cc1	34.3*	13.7*	-30.2	-170.1	1.1	-1.5
CN(C)c1c(N)[nH]c2c(c1=O)c(=O)n(C)c(=O)n2C	-0.8	-0.8	-5.5	4.3	.	.
O=C1c2cccc3cccc(c23)C(=O)N1c1ccccn1	-4.3	-5.3	14.6	19.9	.	.
COc1ccc(-n2c3c(cc(C(=O)NNc4ccccc4)c2=O)C(=O)CC(C)(C)C3)cc1	128.5*	-1.5	3.9	i	-0.3	3.3
CC(CNC(=O)c1ccc(C(C)(C)C)cc1)CN(C)C (stereo not drawn)	-1.7	6.0	17.6	9.0	.	.
CN(C)c1nc(SCCOC(=O)Nc2ccccc2)nc(N(C)C)n1	9.2	8.8*	14.1	-46.3	.	.
CC(=O)Nc1ccc(NC(=O)CCCN2C(=O)c3ccccc3C2=O)cc1	1.7	9.8*	-27.6	-8.7	.	.
COc1ccc(C(CNc2ncnc3sc(C)c(C)c23)N(C)C)cc1 (stereo not drawn)	102.0*	0.5	-1.3	i	67.9*	-3.0
Oc1ccc(-c2csc(Nc3ncccn3)n2)cc1	22.6*	6.3	-17.5	-109.6	-2.4	-3.2
COCCNC(=S)N/N=C(\C)c1cccc([N+](=O)[O-])c1	-0.9	1.5	-4.0	5.4	.	.
COc1cc2cc3c(N)c(C(=O)Nc4sc(C)c(C)c4C#N)sc3nc2cc1OC	117.3*	7.3	-10.0	i	22.5*	-0.4
SMILES	MOR-DOR ag	HTR5A ag ctr	HTR5A inv ctr	MOR-DOR inv ag	MOR-DOR ag conf	HTR5A ag counter
O=C(c1ccc(-c2cccc(C(F)(F)F)c2)o1)N1CCN(c2ccccc2O)CC1	4.6	1.5	-7.8	-31.6	.	.
Cc1oc2ccc(O)cc2c1C(=O)c1ccc([N+](=O)[O-])cc1	4.3	3.4	-30.4	-23.2	.	.
CN(C)CCCN(C(=O)c1ccc(S(=O)(=O)N2CCc3ccccc3C2)cc1)c1nc2ccc(F)cc2s1	654.6*	8.0	-29.4	i	+	15.9
COc1cc(C)c(C(C)C)cc1S(=O)(=O)N1CCOCC1	-1.4	-0.2	-9.6	8.6	.	.
O=C(Nc1sc2c(c1C(=O)NCCO)CCCC2)c1ccco1	-1.1	6.2	-16.7	6.1	.	.
O=C(c1ccc(-c2ccc(Cl)cc2)o1)N1CCN(S(=O)(=O)c2cccs2)CC1	-3.5	5.7	-20.7	18.2	.	.
O=C(CN(C1CCCCC1)S(=O)(=O)c1ccc(F)cc1)NCC1CCCO1 (stereo not drawn)	16.2	16.8*	-61.1	-84.8	.	.
COc1ccc(C(CNC(=O)c2cccc(NS(=O)(=O)c3ccccc3)c2)N(C)C)cc1 (stereo not drawn)	45.9*	2.3	-11.2	-246.3	28.6*	1.5
O=C(CNC(=O)c1ccccc1Br)N/N=C/c1cc(Br)ccc1O	-1.1	2.6	-6.9	5.5	.	.
CCOc1cc(C(c2c(C)[nH][nH]c2=O)c2c(C)[nH][nH]c2=O)ccc1OCc1ccc([N+](=O)[O-])cc1	-0.2	11.5*	-55.4	0.9	.	.
Cc1ccc(S(=O)(=O)c2nc(Nc3ccccc3)sc2Cl)cc1	8.0	-0.5	1.4	-57.7	.	.
O=C(N/N=C/c1cccnc1)c1ccccc1OCc1ccc(Br)cc1	23.8*	-2.9	8.1	-125.5	13.8	5.1
Cc1cccc(C)c1NC(=O)COC(=O)CNC(=O)C1CCCCC1	-0.6	-3.4	8.6	2.4	.	.
CCCCCn1nc(C)c(/C=N/NC(=O)c2ccoc2C)c1C	-1.6	6.4	-20.6	9.2	.	.
O=C(CCC(=O)OCc1ccc([N+](=O)[O-])cc1)Nc1ccccc1Cl	-3.9	-5.8	13.9	19.1	.	.
CN(C)C(CNC(=O)CSC(=S)N1CCCC1)c1ccccc1 (stereo not drawn)	195.0*	1.4	-5.3	i	183.4*	-3.6
N#CCC(=O)N/N=C/c1cn(Cc2ccc(Cl)cc2Cl)c2ccccc12	20.4*	5.1	-6.2	-103.4	1.9	8.8
O=C(Nc1ccc(N2CCN(C(=O)c3ccco3)CC2)cc1)c1ccc([N+](=O)[O-])cc1Cl	0.6	10.1*	0.2	-1.8	.	.
Cc1cccc(NC(=O)c2cc(-c3cc(C)ccc3O)n[nH]2)c1	18.4*	-1.2	4.7	-101.9	13.5	1.5
CCOC(=O)C(C)Oc1cccc2c(=O)n(CC(=O)Nc3ccc4c(c3)OCCO4)ccc12 (stereo not drawn)	-0.6	0.9	4.3	3.7	.	.
O=C(NCc1ccc(-c2csnn2)cc1)c1cc(Cl)cc(Cl)c1	1.6	2.7	-7.0	-7.9	.	.
